Growth data for seven compounds are collected here from PubChem BioAssay (NCI).

This is part of a sample that, as a whole, favours compounds with a hit. Of some 83,000 tested, about 20% had one in any assay.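 Percent growth is the endpoint: 0 to 100 indicates growth inhibition (40 means 60% inhibition), 0 means no net growth, and negative values indicate cell death.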 Values without a mark were called inactive. The source made the active and inactive calls. The calls were made as follows: active = growth percent below 10; inactive = the rest.

Some test systems named below: DU-145 prostate; K-562 leukemia; MALME-3M melanoma; MDA-MB-231 breast; RXF 393 renal; SF-268 CNS; SF-295 CNS; SF-539 CNS; UACC-257 melanoma; M14 melanoma; HCT-15 colon; HT29 colon; SNB-75 CNS; SNB-19 CNS; U251 CNS; PC-3 prostate; SK-MEL-5 melanoma; UACC-62 melanoma; LOX IMVI melanoma.
Experiment in all cases: NCI-60 one-dose screen, 48 h (100 = growth as untreated, 0 = no growth, -100 = all killed)
What all share (details): 10 µM unless noted

For the compound `COc1ccc(C(=O)c2nccc3cc(OC)c(OC)cc23)cc1OC`, the growth was 104% in the test on DU-145 prostate; 103% in the test on K-562 leukemia; 103% with MALME-3M melanoma; 85% in the test with MDA-MB-231 breast; 99.4% in the test on RXF 393 renal; 89.3% in the test on SF-268 CNS. Besides, the growth is 92.6% in the test on SF-295 CNS; 94.3% with SF-539 CNS; -11.2% (active) in the test on UACC-257 melanoma; 89.3% in the test on M14 melanoma; 96.7% in the test with HCT-15 colon; 113% with HT29 colon. Further, the growth in the test with SNB-75 CNS is 89.5%; with SNB-19 CNS, 94.9%; in the test on U251 CNS, 98.6%; in the test on PC-3 prostate it was 95.9%; with SK-MEL-5 melanoma, 99.6%; in the test on UACC-62 melanoma, 96.4%. Moreover, in the test on LOX IMVI melanoma, the growth was 93.3%.

`Cn1cc(-c2nnc(-c3ccccc3)s2)c2cc(Br)cnc21`: the growth was 92.6% in the test on DU-145 prostate; 70.7% in the test with K-562 leukemia; 69.9% with MALME-3M melanoma; 39.3% with MDA-MB-231 breast; 102% in the test on RXF 393 renal; 91.7% in the test on SF-268 CNS. The growth with SF-295 CNS was 95.5%; in the test with SF-539 CNS, 78.9%; in the test on UACC-257 melanoma it was 100%; with M14 melanoma, 101%; in the test with HCT-15 colon it was 77.6%; in the test on HT29 colon, 95%. Besides, the growth is 29.9% with SNB-75 CNS; 87.9% in the test on SNB-19 CNS; 92% with U251 CNS; 84.9% with PC-3 prostate; 74.1% with SK-MEL-5 melanoma; 69.5% in the test with UACC-62 melanoma. Also, in the test with LOX IMVI melanoma, the growth was 83.3%.

Consider `CCOC(=O)c1ccc2nc(-c3c(C)nn(-c4ccccc4)c3N3CCOCC3)[nH]c2c1`, for which the growth in the test on DU-145 prostate is 105%; in the test on K-562 leukemia, 91.2%; in the test with MALME-3M melanoma, 98.7%; in the test on MDA-MB-231 breast, 69.9%; with RXF 393 renal it was 92.1%; with SF-268 CNS, 94.3%. Besides, the growth in the test on SF-295 CNS is 96.2%; in the test on SF-539 CNS, 95.8%; with UACC-257 melanoma it was 106%; in the test with M14 melanoma, 89.3%; in the test with HCT-15 colon, 103%; with HT29 colon, 110%. The growth is 84.9% in the test on SNB-75 CNS; 98.6% with SNB-19 CNS; 90.8% in the test on U251 CNS; 86.9% in the test on PC-3 prostate; 94.2% in the test with SK-MEL-5 melanoma; 77.5% in the test on UACC-62 melanoma. The growth in the test with LOX IMVI melanoma was 82%.

As to `c1cc2ccc1CNCCN1CCNCc3ccc(cc3)Oc3ccc(cc3)CNCCN(CCNCc3ccc(cc3)O2)CCNCc2ccc(cc2)Oc2ccc(cc2)CNCC1`, the growth was -88.6% (active) in the test on DU-145 prostate; -23.7% (active) in the test with K-562 leukemia; -5.04% (active) in the test with MALME-3M melanoma; -87% (active) in the test with MDA-MB-231 breast; -30.8% (active) in the test with RXF 393 renal; -88% (active) with SF-268 CNS. Also, the growth with SF-295 CNS is 6.02% (active); with SF-539 CNS, -89.2% (active); in the test on UACC-257 melanoma, 37.5%; in the test on M14 melanoma, 94.8%; in the test with HCT-15 colon, 95.4%; in the test with HT29 colon it was -74.7% (active). The growth was -73.1% (active) with SNB-75 CNS; -91.2% (active) with SNB-19 CNS; -99.7% (active) with U251 CNS; -85.5% (active) in the test on PC-3 prostate; 66.1% in the test with SK-MEL-5 melanoma; -76% (active) in the test on UACC-62 melanoma. The growth with LOX IMVI melanoma is -94.1% (active).

Turning to `COc1ccc(OC)c(NC=O)c1`, the growth in the test with DU-145 prostate was 105%; in the test with K-562 leukemia, 99.8%; with MALME-3M melanoma, 107%; in the test with MDA-MB-231 breast, 106%; with RXF 393 renal, 103%; in the test on SF-268 CNS, 99.6%. Besides, the growth in the test on SF-295 CNS was 106%; in the test with SF-539 CNS, 103%; with UACC-257 melanoma, 102%; in the test with M14 melanoma, 103%; with HCT-15 colon, 103%; in the test with HT29 colon, 99.4%. For the same compound, the growth in the test on SNB-75 CNS is 100%; in the test on SNB-19 CNS, 106%; in the test with U251 CNS, 88.2%; in the test on PC-3 prostate it was 105%; in the test on SK-MEL-5 melanoma it was 110%; in the test with UACC-62 melanoma, 99.7%. In addition, the growth in the test with LOX IMVI melanoma was 100%.

For `OC(c1ccc(Cl)cc1)(c1ccc(Cl)cc1)C(O)(c1ccc(Cl)cc1)c1ccc(Cl)cc1`, the growth in the test on DU-145 prostate was 61.3%; in the test on K-562 leukemia, 32.4%; in the test with MALME-3M melanoma, 70.9%; in the test with MDA-MB-231 breast, 39.8%; in the test on RXF 393 renal, 16.2%; with SF-268 CNS it was 38.9%. Further, the growth is -2.57% (active) in the test on SF-295 CNS; 87.2% in the test on SF-539 CNS; 64.7% in the test on UACC-257 melanoma; 35.6% in the test on M14 melanoma; 33.8% in the test on HCT-15 colon; 24% in the test on HT29 colon. In addition, the growth in the test on SNB-75 CNS was 27.8%; in the test with SNB-19 CNS it was 40.5%; in the test with U251 CNS it was 46.6%; in the test on PC-3 prostate it was 33.5%; in the test on SK-MEL-5 melanoma it was 71.7%; in the test on UACC-62 melanoma, 50.8%. Moreover, the growth in the test with LOX IMVI melanoma is 11.2%.

For `Fc1ccc(NC(=S)c2ccccc2)cc1`, the growth was 106% with DU-145 prostate; 105% with K-562 leukemia; 96.2% in the test on MALME-3M melanoma; 102% with MDA-MB-231 breast; 109% in the test on RXF 393 renal; 99% in the test on SF-268 CNS. The growth in the test on SF-295 CNS is 95.8%; in the test on SF-539 CNS it was 97.6%; in the test on UACC-257 melanoma, 98.9%; with M14 melanoma, 100%; with HCT-15 colon, 102%; with HT29 colon it was 109%. Also, the growth with SNB-75 CNS was 99.7%; in the test on SNB-19 CNS it was 100%; with U251 CNS, 98.5%; in the test on PC-3 prostate it was 100%; in the test on SK-MEL-5 melanoma, 101%; in the test on UACC-62 melanoma, 88.9%. Further, in the test with LOX IMVI melanoma, the growth is 112%.
